Results filed as inconclusive are left out. The source made the active and inactive calls. Calls follow the shape of the dose curve; as a rule, active = well fitted inhibition curve with a large enough effect; inconclusive = small, poorly fitted or top-dose-only effect; inactive = flat fitted curve, though single readings scatter.
Key:
Assay in all cases: qHTS profiling for inhibitors of Plasmodium falciparum proliferation (AID 504749); also: nearly all actives have a fitted effect of over 60% in size
Conditions in all cases: P. falciparum in erythrocytes, SYBR Green DNA, 72 h; series mostly up to 28.7 µM
[1] = tested on: DIV17
In short: (§1)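 P. falciparum-infected erythrocytes (0.3% parasitemia, 2.5% hematocrit final) were exposed to compounds for 72 h at 37 C in 5% CO2, then lysed with SYBR Green buffer overnight at room temperature; parasite DNA fluorescence was normalized to artemisinin and DMSO controls.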

[2] = tested on: Dd2
In short: as §1

[3] = tested on: FAB9
In short: as §1

[4] = tested on: GB4
In short: as §1

[5] = tested on: ICS
In short: as §1

[6] = tested on: ECU
In short: as §1

[7] = tested on: HB3
In short: as §1

[8] = tested on: JCK
In short: as §1

[9] = tested on: N140
In short: as §1

[10] = tested on: DIV30
In short: as §1

Measured: Potency
Potency is read from the fitted curve at half-maximal effect.

CC(C(O)c1ccc(O)cc1)N1CCC(Cc2ccccc2)CC1 (stereo unspecified)
active: [1] 15.1 µM | [2] 8.91 µM | [4] 7.57 µM
inactive: [3]

Oc1ccc(C(O)CNCCCCCCNCC(O)c2ccc(O)c(O)c2)cc1O (stereo unspecified)
inactive: [3]
active: [1] 15.1 µM | [2] 10 µM | [4] 13.5 µM | [5] 6.31 µM

CNC(=O)Oc1ccc2c(c1)[C@]1(C)CCN(C)[C@@H]1N2C
active: [1] 4.26 µM | [6] 1.78 µM | [3] 2 µM | [4] 4.78 µM | [7] 2 µM | [8] 2.82 µM | [9] 1.78 µM

CN(C)CCN(Cc1ccccc1)c1ccccn1
inactive: [6] | [3] | [7] | [8]

O=C1O[C@H]([C@@H](O)CO)C(O)=C1O
not listed: [6]
inactive: all other assays above

[Cl][In]([Cl])[Cl]
active: [10] 15.1 µM | [2] 11.2 µM | [5] 2.51 µM

Cc1ccc(C(C)C)cc2c(C)ccc1-2
not listed: [10]
inactive: all other assays above

Cc1c(O)cccc1C(=O)N[C@@H](CSc1ccccc1)[C@H](O)CN1C[C@H]2CCCC[C@H]2C[C@H]1C(=O)NC(C)(C)C
active: [10] 15.1 µM | [2] 11.2 µM | [6] 11.2 µM | [7] 10 µM | [5] 4.47 µM | [9] 7.94 µM
inactive: [3]

COC(=O)C1=C(C)NC(C)=C(C(=O)OC)C1c1ccccc1[N+](=O)[O-]
not listed: [1] | [5]
inactive: all other assays above

CN1CCN(C2Cc3ccccc3Sc3ccc(Cl)cc32)CC1 (stereo unspecified)
inactive: [3] | [7] | [8] | [9]
active: [5] 12.6 µM

CCN(CC)CCNC(C(=O)OCCC(C)C)c1ccccc1 (stereo unspecified)
active: [1] 7.57 µM | [2] 7.08 µM | [4] 7.57 µM | [5] 5.62 µM
inactive: [3] | [7] | [8]

NC1CCN(c2cccc(Cl)n2)CC1
active: [4] 7.57 µM
not listed: [1] | [2]
inactive: all other assays above

CSc1ccc2c(c1)C(N1CCN(C)CC1)Cc1ccccc1S2 (stereo unspecified)
active: [1] 15.1 µM | [4] 13.5 µM | [5] 8.91 µM
inactive: [3] | [7] | [8]

NC(=O)N/N=C/c1ccc([N+](=O)[O-])o1
active: [2] 10 µM | [4] 13.5 µM | [7] 11.2 µM | [5] 11.2 µM | [9] 11.2 µM
inactive: [3] | [8]

CNCCC(Oc1ccc(C(F)(F)F)cc1)c1ccccc1 (stereo unspecified)
active: [1] 6.75 µM | [10] 6.75 µM | [4] 13.5 µM | [5] 7.94 µM
inactive: [3] | [7]

CCCn1cnc2c1c(=O)n(CCCCC(C)=O)c(=O)n2C
not listed: [1] | [4] | [5]
inactive: all other assays above

CCOC(CN1CCN(CC(C)C(=O)c2ccccc2)CC1)c1ccccc1 (stereo unspecified)
inactive: [10] | [6] | [3] | [7] | [8] | [9]

c1ccc(CN(CC2=NCCN2)c2ccccc2)cc1
active: [1] 7.57 µM | [2] 12.6 µM
inactive: [3] | [7]

CCOc1nc2cccc(C(=O)O)c2n1Cc1ccc(-c2ccccc2-c2nn[nH]n2)cc1
inactive: [2] | [3] | [4] | [7] | [8]

CNCCCC1c2ccccc2C=Cc2ccccc21
inactive: [6] | [3] | [7] | [8] | [9]
active: [1] 2.56 µM

COCCOC(=O)C1=C(C)NC(C)=C(C(=O)OC/C=C/c2ccccc2)C1c1cccc([N+](=O)[O-])c1 (stereo unspecified)
inactive: [3] | [8]
active: [1] 8.49 µM | [2] 12.6 µM | [6] 10 µM | [7] 11.2 µM | [5] 11.2 µM | [9] 8.91 µM

COc1ccc2[nH]c(S(=O)Cc3ncc(C)c(OC)c3C)nc2n1 (stereo unspecified)
active: [1] 4.78 µM | [2] 12.6 µM | [6] 6.31 µM | [5] 7.94 µM | [9] 6.31 µM

Nc1ccc(S(=O)(=O)Nc2ccc(Cl)nn2)cc1
active: [8] 0.891 µM
inactive: [1] | [10] | [4] | [5]
